Laboratory results: PubChem BioAssay
Where “and” joins values, the source holds several entries; their conditions need not be identical. Equal entries are not always repeated. Records with an inconclusive call do not appear. Calls of active or inactive are those of the source.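 The calls were made as follows, unless noted: active = normalized viability below 100% at a tested concentration; inactive = the rest.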

Legend:
[1] = growth inhibition of DIPG glioma cells, dose response, cell-based, SU-DIPG-XVII, MIPE5.0, CellTiter-Glo, qHTS (AID 1347060; cut-off not given, nearly all actives have AC50 up to about 26 µM;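 also: cells exposed to compound for 48 hours before viability readout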); conditions: SU-DIPG-XVII viability, CellTiter-Glo ATP luminescence
[2] = growth inhibition of DIPG glioma cells, dose response, cell-based, SU-DIPG-XIII, MIPE4.0, CellTiter-Glo, qHTS (AID 1347061; cut-off not given, nearly all actives have AC50 up to about 37 µM;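 also: cells exposed to compound for 48 hours before readout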); conditions: SU-DIPG-XIII viability, CellTiter-Glo ATP luminescence
[3] = growth inhibition of DIPG glioma cells, dose response, cell-based, JHH-DIPG-1, MIPE4.0, CellTiter-Glo, qHTS (AID 1347062; cut-off not given, nearly all actives have AC50 up to about 27 µM;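 also: cells exposed to compound for two days before readout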); conditions: JHH-DIPG-1 viability, CellTiter-Glo ATP luminescence
[4] = growth inhibition of DIPG glioma cells, dose response, cell-based, SU-DIPG-IV, MIPE4.0, CellTiter-Glo, qHTS (AID 1347063; cut-off not given, nearly all actives have AC50 up to about 30 µM;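 also: compound exposure lasted 48 hours before the viability readout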); conditions: SU-DIPG-IV viability, CellTiter-Glo ATP luminescence
[5] = growth inhibition of DIPG glioma cells, dose response, cell-based, SU-DIPG-XIII, MIPE5.0, CellTiter-Glo, qHTS (AID 1347064; cut-off not given, nearly all actives have AC50 up to about 23 µM;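 also: cells exposed to compound for 48 hours before the viability read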); conditions: SU-DIPG-XIII viability, CellTiter-Glo ATP luminescence
[6] = viability loss in pontine glioma line – cell-based, SU-DIPG-XXV, MIPE5.0, CellTiter-Glo, qHTS, dose response (AID 1347065; cut-off not given, nearly all actives have AC50 up to about 26 µM;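 also: cells exposed to compound for 48 hours before ATP readout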); conditions: CellTiter-Glo ATP luminescence
[7] = SU-DIPG-VI glioma cell viability, MIPE4.0 library, CellTiter-Glo luminescence, qHTS (AID 1347066; cut-off not given, nearly all actives have AC50 up to about 30 µM;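 also: cells exposed to compound for 48 hours before readout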); conditions: CellTiter-Glo ATP luminescence
[8] = JHH-DIPG-1 glioma cell viability, MIPE5.0 library, CellTiter-Glo luminescence, qHTS (AID 1347067; cut-off not given, nearly all actives have AC50 up to about 26 µM;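 also: cells exposed to compound for 48 hours before readout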); conditions: JHH-DIPG-1 glioma viability, CellTiter-Glo ATP luminescence
[9] = SU-DIPG-XXV glioma cell viability, MIPE5.0 library, qHTS (AID 1347068; cut-off not given, nearly all actives have IC50 up to about 30 µM;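 also: cells exposed to compound for 48 hours before viability readout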)
[10] = sensitizers of A549 cells to miR-34 induction, primary screen, imaging, A549 dox-inducible miR-34, nuclei and caspase counts (AID 1347080;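 active = compounds whose cell count with miR-34 switched on is under 0.7 times the count with it off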); conditions: A549 miR-34 inducible, Hoechst nuclei count, 48 h
[11] = modifiers of HSF1 nuclear foci, imaging, Selleck Cancer Library (AID 1347162; in the data active = plate-normalised HSF1 focus index below about 0.46); conditions: human cells, at 10 µM; SSMD: measured here: HSF1 foci SSMD mean; cell count: measured here: cell number; plate-normalised HSF1 focus index: stronger effect = lower value
[12] = survival rescue of mitochondrial mutant cells in low glucose, primary screen, MELAS cybrids, Rieske KO mouse fibroblasts, CellTiter-Glo (AID 1508586;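 active = mean z-score across replicates of 1.96 or higher in either the MELAS or the Rieske mutant cell line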;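 also: z relative to plate mean and SD of compound and empty wells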)
[13] = ovarian cancer cell viability with rucaparib, profiling panel, oncology-focused library, rucaparib conditional (AID 1508598); conditions: patient-derived ovarian cancer cells, CellTiter-Glo viability, 144 h, stronger effect = lower value
[14] = viability rescue of complex I mutant cybrids, primary screen, cell-based, galactose medium, ATP luminescence (AID 1645843;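 active = z-score of at least 1.8 in each of two replicates, scored against plate mean and spread of sample wells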;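 also: positive z means more ATP and so rescue of galactose-driven cybrid death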); conditions: complex I mutant cybrid cells, 72 h, stronger effect = higher value

Question: With `CS(=O)(=O)c1cccc(CNc2nc(Nc3ccc4c(c3)CCC(=O)N4)ncc2C(F)(F)F)c1` as the compound, how does the AC50 [1] read?
Answer: The AC50 was 6.61 µM (active).

Question: And the AC50 [2]?
Answer: The AC50 was 18.7 µM (active).

Question: What about the AC50 [3] of the same compound?
Answer: The AC50 was 16.6 µM (active).

Question: And the AC50 [4]?
Answer: The AC50 was 18.7 µM (active).

Question: And the AC50 [5]?
Answer: Its AC50 is 8.33 µM (active).

Question: And the AC50 [6]?
Answer: Its AC50 is 4.68 µM (active).

Question: What about the AC50 [7] of the same compound?
Answer: The AC50 was 16.6 µM (active).

Question: What about the AC50 [8] of the same compound?
Answer: Its AC50 is 2.35 µM (active).

Question: What about the IC50 [9] of the same compound?
Answer: Its IC50 is 8.33 µM (active).

Question: And the fold change ([10]; stronger effect = lower value, cell number ratio, induced over uninduced)?
Answer: The fold change was 0.913 (inactive) and 0.835 (inactive).

Question: What about the fold change ([10]; measured here: relative caspase fold change +Dox/-Dox) of the same compound?
Answer: The fold change was 0.606 and 1.43.

Question: What about the cell count ([10]; measured here: total cells with miR-34 induction, stronger effect = lower value) of the same compound?
Answer: Its cell count is 1320 and 1930.

Question: And the cell count ([10]; measured here: total cells without miR-34 induction)?
Answer: Its cell count is 1440 and 2320.

Question: And the SSMD [11]?
Answer: The SSMD was -1.44.

Question: What about the cell count [11] of the same compound?
Answer: The cell count was 7540.

Question: What about the plate-normalised HSF1 focus index [11] of the same compound?
Answer: The plate-normalised HSF1 focus index was 0.911 (inactive).

Question: And the z-score ([12]; MELAS cybrid survival, CellTiter-Glo 48 h, stronger effect = higher value)?
Answer: Its z-score is -0.299 (inactive).

Question: And the z-score ([12]; Rieske KO mouse fibroblast survival, CellTiter-Glo 72 h)?
Answer: The z-score was -0.256.

Question: And the viability ([13]; at 0.000305 µM, OCI-C5x cells, with rucaparib 10 µM, 100% = cells with rucaparib alone)?
Answer: Its viability is 98.4% (active).

Question: And the viability ([13]; at 0.000305 µM, OCI-C5x cells, without rucaparib)?
Answer: The viability was 109% (inactive).

Question: And the viability ([13]; at 0.000305 µM, OCI-P5x cells, with rucaparib 20 µM, 100% = cells with rucaparib alone)?
Answer: Its viability is 88.7% (active).

Question: What about the viability ([13]; at 0.000305 µM, OCI-P5x cells, without rucaparib) of the same compound?
Answer: The viability was 101% (inactive).

Question: And the viability ([13]; at 0.00122 µM, OCI-C5x cells, with rucaparib 10 µM, 100% = cells with rucaparib alone)?
Answer: Its viability is 108% (inactive).

Question: What about the viability ([13]; at 0.00122 µM, OCI-C5x cells, without rucaparib) of the same compound?
Answer: Its viability is 114% (inactive).

Question: And the viability ([13]; at 0.00122 µM, OCI-P5x cells, with rucaparib 20 µM, 100% = cells with rucaparib alone)?
Answer: The viability was 84.8% (active).

Question: What about the viability ([13]; at 0.00122 µM, OCI-P5x cells, without rucaparib) of the same compound?
Answer: Its viability is 106% (inactive).

Question: And the viability ([13]; at 0.00488 µM, OCI-C5x cells, with rucaparib 10 µM, 100% = cells with rucaparib alone)?
Answer: The viability was 113% (inactive).

Question: What about the viability ([13]; at 0.00488 µM, OCI-C5x cells, without rucaparib) of the same compound?
Answer: Its viability is 112% (inactive).

Question: What about the viability ([13]; at 0.00488 µM, OCI-P5x cells, with rucaparib 20 µM, 100% = cells with rucaparib alone) of the same compound?
Answer: The viability was 93.9% (active).

Question: And the viability ([13]; at 0.00488 µM, OCI-P5x cells, without rucaparib)?
Answer: The viability was 109% (inactive).

Question: And the viability ([13]; at 0.0195 µM, OCI-C5x cells, with rucaparib 10 µM, 100% = cells with rucaparib alone)?
Answer: The viability was 104% (inactive).

Question: And the viability ([13]; at 0.0195 µM, OCI-C5x cells, without rucaparib)?
Answer: Its viability is 109% (inactive).

Question: What about the viability ([13]; at 0.0195 µM, OCI-P5x cells, with rucaparib 20 µM, 100% = cells with rucaparib alone) of the same compound?
Answer: The viability was 91.7% (active).

Question: And the viability ([13]; at 0.0195 µM, OCI-P5x cells, without rucaparib)?
Answer: The viability was 108% (inactive).

Question: And the viability ([13]; at 0.0781 µM, OCI-C5x cells, with rucaparib 10 µM, 100% = cells with rucaparib alone)?
Answer: The viability was 102% (inactive).

Question: And the viability ([13]; at 0.0781 µM, OCI-C5x cells, without rucaparib)?
Answer: The viability was 109% (inactive).

Question: And the viability ([13]; at 0.0781 µM, OCI-P5x cells, with rucaparib 20 µM, 100% = cells with rucaparib alone)?
Answer: Its viability is 88% (active).

Question: And the viability ([13]; at 0.0781 µM, OCI-P5x cells, without rucaparib)?
Answer: Its viability is 112% (inactive).

Question: What about the viability ([13]; at 0.313 µM, OCI-C5x cells, with rucaparib 10 µM, 100% = cells with rucaparib alone) of the same compound?
Answer: Its viability is 108% (inactive).

Question: What about the viability ([13]; at 0.313 µM, OCI-C5x cells, without rucaparib) of the same compound?
Answer: Its viability is 116% (inactive).

Question: What about the viability ([13]; at 0.313 µM, OCI-P5x cells, with rucaparib 20 µM, 100% = cells with rucaparib alone) of the same compound?
Answer: Its viability is 93.7% (active).

Question: What about the viability ([13]; at 0.313 µM, OCI-P5x cells, without rucaparib) of the same compound?
Answer: Its viability is 115% (inactive).

Question: What about the viability ([13]; at 1.25 µM, OCI-C5x cells, with rucaparib 10 µM, 100% = cells with rucaparib alone) of the same compound?
Answer: Its viability is 113% (inactive).

Question: What about the viability ([13]; at 1.25 µM, OCI-C5x cells, without rucaparib) of the same compound?
Answer: Its viability is 116% (inactive).

Question: What about the viability ([13]; at 1.25 µM, OCI-P5x cells, with rucaparib 20 µM, 100% = cells with rucaparib alone) of the same compound?
Answer: The viability was 75.9% (active).

Question: And the viability ([13]; at 1.25 µM, OCI-P5x cells, without rucaparib)?
Answer: The viability was 107% (inactive).

Question: What about the viability ([13]; at 5 µM, OCI-C5x cells, with rucaparib 10 µM, 100% = cells with rucaparib alone) of the same compound?
Answer: The viability was 56.8% (active).

Question: What about the viability ([13]; at 5 µM, OCI-C5x cells, without rucaparib) of the same compound?
Answer: The viability was 59.8% (active).

Question: What about the viability ([13]; at 5 µM, OCI-P5x cells, with rucaparib 20 µM, 100% = cells with rucaparib alone) of the same compound?
Answer: The viability was 44.7% (active).

Question: And the viability ([13]; at 5 µM, OCI-P5x cells, without rucaparib)?
Answer: The viability was 74.7% (active).

Question: And the z-score [14]?
Answer: The z-score was -0.545 (inactive).

Question: For `C[C@@H](Oc1ccc2[nH]nc(/C=C/c3cnn(CCO)c3)c2c1)c1c(Cl)cncc1Cl`, which AC50 [1] is on record?
Answer: The AC50 was 0.0295 µM (active).

Question: What about the AC50 [2] of the same compound?
Answer: The AC50 was 0.418 µM (active).

Question: And the AC50 [3]?
Answer: The AC50 was 20.9 µM (active).

Question: And the AC50 [4]?
Answer: Its AC50 is 5.9 µM (active).

Question: What about the AC50 [5] of the same compound?
Answer: The AC50 was 0.0148 µM (active).

Question: And the AC50 [6]?
Answer: The AC50 was 0.0105 µM (active).

Question: What about the AC50 [7] of the same compound?
Answer: Its AC50 is 16.6 µM (active).

Question: And the AC50 [8]?
Answer: Its AC50 is 0.468 µM (active).

Question: What about the IC50 [9] of the same compound?
Answer: The IC50 was 2.09 µM (active).
